An excerpt weighted towards active compounds, which were near 9.8% of everything screened.
HTT aggregate – qHTS Multiplex Assay to Identify Dual Action Probes in a Cell Model of Huntington: Aggregate Formation (GFP); PC12 HttQ103-GFP aggregates, Acumen cytometry, 40 h; Potency, µM (doses to about 46.1 µM), for the others: top-dose activity change, negative = inhibition, most hits filed as inhibitors; actives 1.1% (n = 220,000); AID 1688, 2009; also: potency is read from the fitted curve at half-maximal effect; % is scaled to controls: 0 for no effect and ±100 for the full control effect; nearly all actives have a fitted effect of over 60% in size
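Aggregate formation scored by laser-scanning cytometer (488 excitation, 500–530 emission) in lysed PC12 cells expressing Q103-GFP after 100 nM tebufenozide induction; library tested in dose series, with ATPLite reagent added in the multiplex.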
ALDH1A1 inh – qHTS Assay for Inhibitors of Aldehyde Dehydrogenase 1 (ALDH1A1); Aldehyde dehydrogenase 1A1 (Homo sapiens), P00352; AID 1030, 2008; Purified ALDH1A1, NADH fluorescence, propionaldehyde substrate; actives 7.3% (n = 220,000); Potency, µM (doses to about 75.3 µM), for inactives: at the highest dose activity, negative = inhibition, hits mostly inhibitors; active = well fitted inhibition curve with a large enough effect, not every such curve was filed as active; inconclusive = small, poorly fitted or top-dose-only effect, or another doubt; inactive = no such curve, though single readings can be large or run the other way;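 also: potency is read from the fitted curve at half-maximal effect; plate controls were no enzyme wells and a reference inhibitor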
HTT ATP protect – qHTS Multiplex Assay to Identify Dual Action Probes in a Cell Model of Huntington: Cytoprotection (ATP); PC12 HTT-Q103 induced, cytoprotection, ATP luminescence, 40 h; Potency, µM (doses to about 56.4 µM), for inactives: cytoprotection (ATP increase), hits mostly activators; actives 0.14% (n = 230,000); AID 1471, 2008; also: potency is read from the fitted curve at half-maximal effect; % of control where 0% means no effect; nearly all actives have a fitted effect of over 45% in size
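Cells were plated at 1500 per well in phenol red-free DMEM with 5% equine and 5% calf serum. Tebufenozide (100 nM final) and compounds were added, then ATPlite reagent, and luminescence was read.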
JMJD2E inh – qHTS Assay for Inhibitors of Human Jumonji Domain Containing 2E (JMJD2E); AID 2147, 2009; Potency, µM (titrated, usually from 57.1 µM), for inactives: top-dose activity change, negative = inhibition, usual class: inhibitors; Lysine-specific demethylase 4E (Homo sapiens), B2RXH2; actives 1.6% (n = 230,000); JMJD2E catalytic domain, FDH-coupled NADH fluorescence (FDH is formaldehyde dehydrogenase);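 also: potency is read from the fitted curve at half-maximal effect; 0% = wells with enzyme and -100% = buffer wells without enzyme; nearly all actives have a fitted effect of over 50% in size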
Target sequence (B2RXH2 1-337 limits assumed): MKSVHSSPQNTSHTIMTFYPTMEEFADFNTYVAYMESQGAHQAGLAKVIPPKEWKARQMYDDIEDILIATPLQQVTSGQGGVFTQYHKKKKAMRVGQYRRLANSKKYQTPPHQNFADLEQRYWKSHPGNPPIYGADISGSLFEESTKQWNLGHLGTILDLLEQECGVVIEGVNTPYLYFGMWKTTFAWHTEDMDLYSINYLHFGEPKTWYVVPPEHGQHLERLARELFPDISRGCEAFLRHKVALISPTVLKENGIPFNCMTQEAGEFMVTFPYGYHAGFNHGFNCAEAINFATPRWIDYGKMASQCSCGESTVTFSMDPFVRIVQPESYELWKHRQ
CBFb RUNX1 block – qHTS Assay for Compounds Blocking the Interaction Between CBF-beta and RUNX1 for the Treatment of Acute Myeloid Leukemia. Runt-related transcription factor 1 (Homo sapiens) + Core-binding factor subunit beta …. AlphaScreen CBFb-His/RUNX1-biotin binding, biochemical. Potency, µM (series often up to 59.8 µM), for inactives: at the highest dose activity, negative = inhibition, actives largely listed as inhibitors. 230,000 tested, under 10 active; also: % of control where 0% means no effect
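Room-temperature protein-protein interaction test with 30 nM each of His-tagged CBF-beta and biotinylated RUNX1, 15 min with compound, then 90 min with nickel plus streptavidin beads. Signal read in AlphaScreen mode.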
HPGD block – qHTS Assay for Inhibitors of HPGD (15-Hydroxyprostaglandin Dehydrogenase); Potency, µM, for inactives: at the top dose activity change, negative = inhibition, actives largely listed as inhibitors; purified HPGD, NADH fluorescence kinetic, PGE2 substrate; AID 894, 2007; 15-hydroxyprostaglandin dehydrogenase [NAD(+)] (Homo sapiens), P15428; actives 4.3% (n = 150,000); active = well fitted inhibition curve with a large enough effect, not every such curve was filed as active; inconclusive = small, poorly fitted or top-dose-only effect, or another doubt; inactive = no such curve, though single readings can be large or run the other way; also: potency is read from the fitted curve at half-maximal effect; % is scaled to controls: 0 for no effect and ±100 for the full control effect
Target sequence (P15428 whole entry, looked up): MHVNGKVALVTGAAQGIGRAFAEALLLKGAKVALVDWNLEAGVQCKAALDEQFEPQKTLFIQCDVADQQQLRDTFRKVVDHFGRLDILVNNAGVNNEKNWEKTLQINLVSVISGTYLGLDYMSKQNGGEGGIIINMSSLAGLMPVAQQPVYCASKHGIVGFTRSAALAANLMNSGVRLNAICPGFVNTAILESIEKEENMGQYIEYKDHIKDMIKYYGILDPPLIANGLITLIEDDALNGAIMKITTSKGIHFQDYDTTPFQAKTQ
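20 nM HPGD preincubated 15 min at room temperature with compound in 50 mM Tris-HCl pH 8, 0.01% Tween 20. Started with 1 mM NAD+ and 30 uM prostaglandin E2; NADH fluorescence (360/450 nm) read 5 times over 30-s intervals, last minus first.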
Starred values were filed as active, the others as inactive; [ ] = remark or other dose. Unless noted, calls follow the shape of the dose curve; as a rule, active = well fitted curve in the direction sought with a large enough effect; inconclusive = small, poorly fitted or top-dose-only effect, or another doubt; inactive = no such curve, though single readings can be large; an effect the other way counts as inactive or inconclusive.

How did CCOC(=O)C1=C(C)Nc2nnnn2C1c1ccccc1Cl (stereo not drawn) do in these assays?
HTT aggregate: -31%; ALDH1A1 inh: 0.71µM*; HTT ATP protect: 3%[10 µM]; JMJD2E inh: -20%; CBFb RUNX1 block: -8%; HPGD block: -11%

Results for C/C(=N/Nc1ccc(F)cc1)c1ccc(Cl)s1 ?
HTT aggregate: -5%; ALDH1A1 inh: inconclusive; HTT ATP protect: 21%[10 µM]; JMJD2E inh: -14%; CBFb RUNX1 block: -2%; HPGD block: -18%

Results for O=[N+]([O-])c1ccc(O)c2cccnc12 ?
HTT aggregate: 9%; ALDH1A1 inh: -2%; HTT ATP protect: -3%; JMJD2E inh: -11%; CBFb RUNX1 block: -12%

How did O=C(COC(=O)C1CC(O)CN1C(=O)Oc1ccccc1)c1ccc(Br)cc1 (stereo not drawn) do in these assays?
HTT aggregate: 0%; ALDH1A1 inh: 14%; HTT ATP protect: 13%[10 µM]; JMJD2E inh: 8%; CBFb RUNX1 block: 1%; HPGD block: 0%

What do the screens show for `O=C(Cn1nc(C(=O)O)c2ccccc2c1=O)Nc1nc(-c2ccccc2)cs1`?
HTT aggregate: 4%[9.22 µM]; HTT ATP protect: 9%[10 µM]; JMJD2E inh: 6%; CBFb RUNX1 block: 2%

What do the screens show for `COC(=O)c1cc(=O)n(Cc2ccc3c(c2)OCO3)c(=Nc2ccccc2)s1`?
HTT aggregate: inconclusive; ALDH1A1 inh: 0.63µM*; HTT ATP protect: 0%; JMJD2E inh: -11%; CBFb RUNX1 block: 0%; HPGD block: -21%

How did CCN(CC)C(=O)CSc1nc2ccccc2c(=O)n1CC1CCCCC1 do in these assays?
HTT aggregate: inconclusive; ALDH1A1 inh: 11µM*; HTT ATP protect: -47%; JMJD2E inh: -3%; CBFb RUNX1 block: 10%

How did CCCOC(=O)c1ccc(NC(=O)CSC2=Nc3ccccc3C3CC=NN23)cc1 (stereo not drawn) do in these assays?
HTT aggregate: 11%[9.22 µM]; ALDH1A1 inh: 32µM*; HTT ATP protect: -5%; JMJD2E inh: -13%; CBFb RUNX1 block: 2%; HPGD block: inconclusive

What do the screens show for `O=C(c1cc2nc(-c3ccc(F)cc3)cc(C(F)(F)F)n2n1)N1CCCC1`?
HTT aggregate: -15%; ALDH1A1 inh: 6%; HTT ATP protect: -8%[10 µM]; JMJD2E inh: -3%; CBFb RUNX1 block: 0%; HPGD block: 3.5µM*

What do the screens show for `CC(C)(C)n1nnnc1CN(Cc1ccc(F)cc1)Cc1ccco1`?
HTT aggregate: -10%; ALDH1A1 inh: 14µM*; HTT ATP protect: 32%[10 µM]; JMJD2E inh: 3%; CBFb RUNX1 block: 11%; HPGD block: -1%

What do the screens show for `COc1ccccc1N1C(=O)c2ccccc2NC1c1ccncc1` (stereo not drawn)?
HTT aggregate: -13%; ALDH1A1 inh: inconclusive; HTT ATP protect: 12%[10 µM]; JMJD2E inh: inconclusive; CBFb RUNX1 block: 8%; HPGD block: -26%

What do the screens show for `C#CCCCCCCCCCCCC(O)CC(O)COC(C)=O` (stereo not drawn)?
ALDH1A1 inh: 14µM*; HTT ATP protect: 0%; JMJD2E inh: 0%; CBFb RUNX1 block: inconclusive; HPGD block: -24%

How did Cc1ccc(S(=O)(=O)NNC(=O)C2CCN(Cc3ccccc3)CC2)cc1 do in these assays?
HTT aggregate: 5%; ALDH1A1 inh: 8%; HTT ATP protect: 19%[10 µM]; JMJD2E inh: -4%; CBFb RUNX1 block: 1%; HPGD block: -8%

What do the screens show for `C=CCCCCc1nc2ccccc2c(=O)n1N`?
HTT aggregate: -27%; ALDH1A1 inh: 13%; HTT ATP protect: -1%[10 µM]; JMJD2E inh: 7%; CBFb RUNX1 block: 17%; HPGD block: -19%

Results for c1csc(C(c2nnnn2C2CCCCC2)N2CCN(c3nc4ccccc4s3)CC2)c1 (stereo not drawn) ?
HTT aggregate: 13%; ALDH1A1 inh: -9%; HTT ATP protect: -14%[10 µM]; JMJD2E inh: 4%; CBFb RUNX1 block: 9%; HPGD block: -4%

What do the screens show for `CC(C)(C)SCCNS(=O)(=O)c1ccccc1`?
HTT aggregate: -2%[9.22 µM]; ALDH1A1 inh: inconclusive; HTT ATP protect: -10%; JMJD2E inh: -1%; CBFb RUNX1 block: 8%; HPGD block: -11%

How did O=C(OCC(=O)N1N=C(c2ccc(Cl)cc2)CC1c1ccco1)c1ccccc1O (stereo not drawn) do in these assays?
HTT aggregate: -27%; ALDH1A1 inh: inconclusive; HTT ATP protect: -8%; JMJD2E inh: inconclusive; CBFb RUNX1 block: -8%; HPGD block: inconclusive

How did CCOC(=O)c1sc(NC(=O)CSc2nc3c(cc2C#N)CCC3)c(C#N)c1C do in these assays?
HTT ATP protect: -2%[0.074 µM]

How did CC(=O)c1cc(C#N)c(SCC(=O)O)nc1C do in these assays?
HTT aggregate: 22%; ALDH1A1 inh: 1%; HTT ATP protect: -2%[10 µM]; JMJD2E inh: -4%; CBFb RUNX1 block: -4%; HPGD block: -6%

How did CCn1c(CNc2ccc(F)cc2)nnc1SCC(=O)N1CCCc2ccccc21 do in these assays?
HTT aggregate: 5%; ALDH1A1 inh: inconclusive; HTT ATP protect: 11%[10 µM]; JMJD2E inh: -5%; CBFb RUNX1 block: -12%; HPGD block: -18%

What do the screens show for `CCCCOC(=O)C1=C(C)Nc2nnnn2C1c1ccccc1Cl` (stereo not drawn)?
HTT aggregate: -17%; ALDH1A1 inh: 0.45µM*; HTT ATP protect: 8%; JMJD2E inh: -3%; CBFb RUNX1 block: -2%; HPGD block: -8%

Results for Cc1ccc(-c2nn(CCC#N)cc2C=C(C#N)C#N)cc1 ?
HTT aggregate: 26%; ALDH1A1 inh: 20µM*; HTT ATP protect: -7%[10 µM]; JMJD2E inh: -4%; CBFb RUNX1 block: 0%; HPGD block: -21%

Results for COc1cc(NCc2ccc3nc(N)nc(N)c3c2C)cc(OC)c1OC ?
HTT aggregate: -5%; ALDH1A1 inh: inconclusive; HTT ATP protect: -67%; CBFb RUNX1 block: inconclusive; HPGD block: inconclusive

How did O=C(CSc1ccc(-c2cccs2)nn1)N1CCCCC1 do in these assays?
HTT aggregate: 8%; ALDH1A1 inh: inconclusive; HTT ATP protect: -2%[10 µM]; JMJD2E inh: inconclusive; CBFb RUNX1 block: -3%; HPGD block: 3.5µM*

Results for CCOC(=O)/C=C1/N(C)c2ccccc2C1(C)C ?
HTT aggregate: -8%[9.22 µM]; HTT ATP protect: -8%[10 µM]; JMJD2E inh: -1%; CBFb RUNX1 block: 10%
